KDM5B inhibitor: blocks human KDM5B histone demethylase activity. Q9UGL1. KDM5B demethylase, FDH-coupled NADH fluorescence (FDH is formaldehyde dehydrogenase). Potency, µM (top dose mostly 57.7 µM), most hits filed as inhibitors. 2.6% of 220,000 active; further: potency means the concentration at half of the fitted maximal effect; 0% is about no effect; nearly all actives have a fitted effect of over 70% in size
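Measured: NADH fluorescence change, 30 min, RT. System: KDM5BΔAP 200 nM final, H3K4me3 peptide, α-KG, Fe(II), ascorbate, NAD⁺ plus FDH, pH 7.5 HEPES. Compounds: titrated, 10 min pre-incubation with enzyme.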
SNCA viab count: reduces viability of HEK-293 SNCA reporter cells; 0.12% of 150,000 active; AID 1671193; Potency, µM (doses to about 57.1 µM), inactives show top-dose activity change, negative = cytotoxicity, hits mostly cytotoxic; HEK-293-SNCA-luc viability, GF-AFC fluorescence, 24 h;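 further: potency means the concentration at half of the fitted maximal effect; 0% = DMSO-treated cells and -100% = medium-only wells without cells; nearly all actives have a fitted effect of over 30% in size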
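HEK-293-SNCA-luc cells (1500/well) plated 24 h, then exposed 24 h to a dilution series; GF-AFC added 30 min at 37C, fluorescence 405/540 nm; normalised to medium-only and DMSO wells, Hill fit.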
IP6K1 inh: inhibitors of human IP6K1; activity change, % (series mostly up to about 58 µM); Q92551; IP6K1 kinase, ADP-Glo luminescence, 2 h; stronger effect = lower value; 0.81% of 140,000 active; in the data active means activity change below about -25%; further: on the % scale 0 is the no-effect control and ±100 the full control effect
Target sequence (Q92551 whole entry, looked up): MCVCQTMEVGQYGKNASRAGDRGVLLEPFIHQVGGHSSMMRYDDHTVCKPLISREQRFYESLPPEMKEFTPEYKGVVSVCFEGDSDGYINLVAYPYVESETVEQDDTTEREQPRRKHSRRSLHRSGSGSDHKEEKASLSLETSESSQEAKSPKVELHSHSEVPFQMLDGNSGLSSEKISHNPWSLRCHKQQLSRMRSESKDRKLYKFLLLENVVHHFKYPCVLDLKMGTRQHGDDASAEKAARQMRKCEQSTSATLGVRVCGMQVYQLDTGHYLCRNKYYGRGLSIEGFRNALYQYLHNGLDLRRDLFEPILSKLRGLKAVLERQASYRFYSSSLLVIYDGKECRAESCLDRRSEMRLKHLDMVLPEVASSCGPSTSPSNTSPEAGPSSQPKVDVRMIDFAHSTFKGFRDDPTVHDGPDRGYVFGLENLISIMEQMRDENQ
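ADP-Glo luminescence measures ADP made by human IP6K1 during a 2 h RT reaction with ATP/IP6 (mix at 1.3 mM/130 uM); top library doses 57.5 and 19.1 uM final.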
SNCA expr inh: reduces expression of the alpha-synuclein gene. Potency, µM (series often up to 57.2 µM), for inactives: top-dose activity change, negative = inhibition, hits mostly inhibitors. HEK-293 SNCA-luciferase knock-in, luminescence, 24 h. 0.17% of 140,000 active. AID 1671194;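 further: potency means the concentration at half of the fitted maximal effect; plate controls were DMSO cells for no effect and cell-free wells for full effect; nearly all actives have a fitted effect of over 45% in size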
Starred values were filed as active, the others as inactive; i = inactive; ? = inconclusive; / = no result given; [ ] = another dose, or the depositor's remark. Only some compounds are listed: those with a hit (about 2.9% of all), similar ones and a draw of the others. Unless noted, the call rests on the fitted dose curve; in most records, active means well fitted curve in the direction sought with a large enough effect; inconclusive means small, poorly fitted or top-dose-only effect, or another doubt; inactive means no such curve, though single readings can be large; an effect the other way counts as inactive or inconclusive.

SMILES | KDM5B inhibitor | SNCA viab count | IP6K1 inh | SNCA expr inh
COc1cc(C)cc2oc(=O)c(CC(=O)Nc3ccc(NC(C)=O)cc3)c(C)c12 | i | / | / | /
COc1ccccc1-c1cnc(NCc2ccccc2)c2c1CCO2 | 35.5µM* | -0.1%[87.6 µM] | -22.0 | 127.4%[87.6 µM]
CC1(C(=O)NC2CCOCC2)CCCc2cnc(Nc3ccccc3)nc21 (centres undefined) | i | -26.0%[87.6 µM] | 6.4 | -10.1%[87.6 µM]
O=C(O)CCC(=O)N1C[C@@H]2OCC(=O)N(Cc3ccccc3)[C@@H]2C1 | ? | -5.8%[87.6 µM] | -7.5 | -4.6%[87.6 µM]
Cc1cc(=O)n2c3ccccc3n(CC(O)CNc3ccc(C(C)C)cc3)c2c1C#N (centres undefined) | i | / | / | /
COCC(=O)N[C@H]1C[C@H]2C(=O)Nc3ccc(-c4cccs4)cc3C(=O)N2C1 | 35.5µM* | 0.5%[87.6 µM] | 5.6 | 22.8%[87.6 µM]
Cc1cccc(NC(=O)CCS(=O)(=O)c2cc(Br)cc3c2N(C(=O)C2CC2)CC3)c1C | i | 4.3% | -2.4 | 0.1%
Cc1cc(C)cc(NC(=O)CCC(=O)N2Cc3ccccc3Oc3ncccc32)c1 | i | -7.4% | -7.4 | -16.9%
O=C(NCc1cccs1)c1cc(-c2cccnc2)c2nncn2n1 | 100µM* | -0.6% | 12.8 | 7.1%
Cc1cccc(-c2noc(-c3nnn4c3COC(c3ccc(F)cc3)C4)n2)c1 (centres undefined) | i | ? | -9.8 | 138.3%
CC(=O)N1CCc2c(nc(-c3cccnc3)nc2NCc2cc(C)on2)C1 | i | -0.8% | -6.5 | 43.3%
COc1cc2cc(CN3CCC[C@H]3CO)c(-c3cccc(Cl)c3)nc2cc1OC | 25.1µM* | -11.4% | -6.3 | 8.0%
COc1ncccc1-c1cnc2n[nH]c(-c3ccccc3C)c2n1 | 39.8µM* | -1.2%[87.6 µM] | 5.3 | ?
Cc1ccc(C)c([S+](=O)([O-])c2nnn3c2nc(NC2CC2)c2ccccc23)c1 | 79.4µM* | -20.4% | 2.3 | 4.5%
CN(C)c1cccc(C(=O)NCCC2CCN(C(=O)Nc3cc(F)cc(F)c3)CC2)c1 | 31.6µM* | -0.7% | -4.5 | 119.8%
CN(CC1CCCCC1)C(=O)CCc1c[nH]c2ccccc12 | i | / | / | /
COc1ccccc1-c1ccnc(N[C@H]2CO[C@H]3[C@@H]2OC[C@@H]3NC(=O)COc2ccccc2)n1 | 22.4µM* | 6.0% | -4.3 | 20.2%
CC(C)(C)c1nc(C(=O)NCc2ccc(F)cc2)n2ccncc12 | 100µM* | 3.9% | -7.7 | -8.4%
COCc1ccc2c(c1)c(OC(C)(C)C(=O)NCC[S+](C)(=O)[O-])nn2Cc1cccnc1 | i | 4.8% | 4.4 | 12.3%
CC(C1CC1)N(Cc1ccccc1)S(=O)(=O)c1cc(S(C)(=O)=O)ccc1Cl (centres undefined) | i | / | / | /
CCN(C(=O)c1c(O)c2c(Cl)cccc2n(C)c1=O)c1ccccc1 | / | ? | / | 5.41µM*
Fc1ccc(-c2ccc3ncc(Nc4ccnc(N5CCOCC5)c4)n3n2)cc1 | i | ? | -11.5 | -18.8%[87.6 µM]
Cc1ccccc1-c1cc(Nc2ccc(F)cc2)ncn1 | / | 5.6% | / | -4.6%
N#CC1CCN(C(=O)C2CCCN(c3nc4ncccc4o3)C2)CC1 (centres undefined) | 31.6µM* | 11.1%[87.6 µM] | 10.5 | 41.7%[87.6 µM]
COc1ccccc1OC(C)C(=O)N1CCN(CCc2ccccn2)CC1 (centres undefined) | i | -3.2% | -11.0 | 20µM*
SMILES | KDM5B inhibitor | SNCA viab count | IP6K1 inh | SNCA expr inh
CN1Cc2cccn2CC1CNC(=O)c1cccn1C (centres undefined) | ? | -0.8% | -10.1 | 0.2%
Cc1noc(C)c1-c1cc(-c2cnn(C)c2)cn2cncc12 | 39.8µM* | 11.1%[87.6 µM] | -13.4 | -6.4%[87.6 µM]
CCCCN(C(=O)c1cc(CC)c(C)s1)c1c(N)n(CCC)c(=O)[nH]c1=O | i | / | / | /
O=C(c1ccc2c(c1)OCO2)N1CC2(C1)C(=O)Nc1ccccc12 | i | -1.8% | -16.2 | -5.3%
COc1ccc(NC(=O)c2cnc[nH]2)cc1 | i | -11.9% | -3.1 | 14.1µM*
O=S1(=O)NCC2(CCN(Cc3ccoc3)CC2)Oc2ncccc21 | 50.1µM* | -1.3% | 1.5 | -10.7%
COc1ccc(C(=O)N2CCC[C@H]2c2nc(-c3ccc(OC)c(OC)c3)no2)cc1OC | i | -5.3% | -1.7 | 30.8%
CCOc1cc(=O)n2c(c1C(=O)Nc1ccccc1C)CCCC2 | i | 23.4% | 0.5 | 33.9%
C=CC(=O)Nc1cccc(Nc2nc(NC3CCC(N(C)C)CC3)nc3c2ncn3C(C)C)c1 (centres undefined) | / | ? | / | 3.04µM*
Cc1noc(C)c1-c1cc2cc(CO)oc2c(-c2ccc([S+](C)(=O)[O-])cc2)n1 | 35.5µM* | -1.3%[87.6 µM] | 6.0 | 11.2%[87.6 µM]
COc1ccc(Cl)cc1NC(=O)C(=O)c1c[nH]c2ccccc12 | i | / | / | /
COCCNC(=O)c1cc(C2CC2)nc2c1c(C1CCCNC1)nn2C (centres undefined) | 89.1µM* | 1.6% | 3.8 | ?
Cn1nc(C2CCNC2)c2c(C(=O)NCc3cccs3)cc(C3CC3)nc21 (centres undefined) | ? | -5.7% | -9.4 | 2.8%
Cc1ccccc1-c1cnc2[nH]cc(CC(=O)NC3CC3)c2c1 | 28.2µM* | -16.3%[87.6 µM] | -16.8 | -3.2%[87.6 µM]
CN(C)C[C@@H]1CN(C2CCOCC2)C[C@H]1NC(=O)Cc1ccsc1 | ? | 3.0% | 9.2 | ?
COc1ccc(C2(C(=O)N[C@H]3COC[C@H]3Cc3cc(C)no3)CCCC2)cc1 | i | -0.7% | 0.8 | 10.1%
OCC1CN(c2ncccn2)CC12CCN(Cc1ccc3[nH]ccc3c1)CC2 (centres undefined) | 22.4µM* | 8.3% | 15.9 | ?
CN(C)C(=O)c1ccc2cc[nH]c2n1 | 126µM* | ? | -2.9 | ?
CN1[C@@H](CCC(=O)N2CCN(c3ccccn3)CC2)CNC(=O)[C@@H]2[C@H]1CCN2Cc1ncc[nH]1 | 22.4µM* | -1.7% | -4.3 | -9.2%
O=C(C[C@@H]1CCNC[C@@H]1Cc1cc(CN2CCOCC2)on1)NCCN1CCOCC1 | i | 0.8% | -13.4 | -9.9%
Cc1noc(-c2cccc(OC3CN(C(=O)c4cccc5[nH]ccc45)C3)c2)n1 | 28.2µM* | 1.6% | -3.5 | 20.0%
CCCn1nc(C(=O)N(CC)C2CCS(=O)(=O)C2)c2ccccc2c1=O (centres undefined) | i | / | / | /
COCCn1cnc2ccc(-c3cccnc3OC)nc2c1=O | 39.8µM* | -8.0%[87.6 µM] | 11.3 | 33.6%[87.6 µM]
O=c1c2nc(-c3ccccc3F)ccc2ncn1Cc1ccccn1 | ? | -1.2%[87.6 µM] | -4.5 | 4.4%[87.6 µM]
CCOc1ccc(NC(=O)c2c(NCc3cc(OC)c(OC)cc3OC)sc3c2CCCC3)cc1 | ? | -5.4% | -30.5* | 2.4%
C=CCNC(=O)C(NC(=O)c1ccc(OC)cc1)C1CCN(C(=O)C2CC2)CC1 (centres undefined) | i | 2.7% | 29.0 | 26.3%
COCCN1C(=O)[C@@H]2C[C@@H](CN2C(=O)c2ccc3c(c2)OCO3)Oc2ccccc21 | i | 1.1%[87.6 µM] | -1.8 | 11.7%[87.6 µM]
O=S(=O)(c1ccccc1)N1CCC(n2cc(-c3cncnc3)nn2)CC1 | i | 3.6% | 4.1 | -13.4%
CC(=O)Nc1ccc(NC(=O)CSc2nccn2C)cc1 | i | 0.8% | -2.0 | 34.0%
